“And” between values parts separate entries of the source, which are not always exact repeats. Identical values can stand only once. Unmarked numbers belong to inactive results. Results filed as inconclusive are left out. The source made the active and inactive calls. Calls follow the shape of the dose curve; as a rule, active = well fitted curve in the direction sought with a large enough effect; inconclusive = small, poorly fitted or top-dose-only effect, or another doubt; inactive = no such curve, though single readings can be large or run the other way. Where a SMILES comes first, the peptide text is derived from it. [ ]: non-standard residue; d: D form. pGlu = O=C1CC[C@@H](C(=O)O)N1; Thz = O=C(O)[C@@H]1CSCN1

Among the data in PubChem BioAssay (NCATS) are Potency and max response values, retold here.

Hexokinase-4 (Homo sapiens) + Glucokinase regulatory protein (Homo sapiens), sequence (P35557 whole entry, looked up): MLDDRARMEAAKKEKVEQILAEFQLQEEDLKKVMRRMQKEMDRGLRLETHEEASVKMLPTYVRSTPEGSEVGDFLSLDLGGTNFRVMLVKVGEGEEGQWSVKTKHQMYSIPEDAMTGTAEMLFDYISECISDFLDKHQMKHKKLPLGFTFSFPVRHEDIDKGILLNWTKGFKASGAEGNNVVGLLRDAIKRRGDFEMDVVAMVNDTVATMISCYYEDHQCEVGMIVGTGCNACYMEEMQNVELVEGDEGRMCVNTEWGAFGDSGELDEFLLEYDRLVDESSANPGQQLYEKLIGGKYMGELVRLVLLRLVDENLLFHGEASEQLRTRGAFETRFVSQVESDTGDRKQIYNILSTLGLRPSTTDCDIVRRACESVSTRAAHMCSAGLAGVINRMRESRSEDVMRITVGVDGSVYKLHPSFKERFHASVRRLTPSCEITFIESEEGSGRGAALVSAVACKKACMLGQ
Hexokinase-4 (Homo sapiens) + Glucokinase regulatory protein (Homo sapiens), sequence (Q14397 whole entry, looked up): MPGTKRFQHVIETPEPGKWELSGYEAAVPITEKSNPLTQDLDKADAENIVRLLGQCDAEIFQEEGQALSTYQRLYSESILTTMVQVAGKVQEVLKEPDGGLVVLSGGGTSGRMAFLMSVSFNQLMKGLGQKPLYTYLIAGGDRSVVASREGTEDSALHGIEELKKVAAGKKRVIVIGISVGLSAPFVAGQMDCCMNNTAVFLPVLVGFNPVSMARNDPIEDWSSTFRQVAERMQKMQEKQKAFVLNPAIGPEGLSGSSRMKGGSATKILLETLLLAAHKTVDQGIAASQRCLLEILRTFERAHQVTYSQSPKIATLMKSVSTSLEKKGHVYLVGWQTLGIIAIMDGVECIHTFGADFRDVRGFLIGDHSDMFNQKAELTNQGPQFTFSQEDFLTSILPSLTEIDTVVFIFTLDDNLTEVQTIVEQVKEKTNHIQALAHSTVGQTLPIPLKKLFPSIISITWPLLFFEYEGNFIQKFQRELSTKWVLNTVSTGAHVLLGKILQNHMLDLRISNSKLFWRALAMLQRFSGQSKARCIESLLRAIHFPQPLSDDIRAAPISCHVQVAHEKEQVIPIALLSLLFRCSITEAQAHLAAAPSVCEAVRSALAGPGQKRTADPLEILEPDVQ

One experiment has as its target Hexokinase-4 (Homo sapiens) + Glucokinase regulatory protein (Homo sapiens) (UniProt P35557+Q14397). Briefly: qHTS assay for inhibitors of recombinant human GCK-GKRP interaction: HTRF assay (AID 743207).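 Also: 0% = DMSO with GCK present and -100% = DMSO wells lacking GCK.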 The settings on record: recombinant GCK-GKRP HTRF binding, 60 min, with sorbitol-6-phosphate; series mostly up to 57.5 µM. The method in brief: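 After 60 min equilibration at room temperature with anti-FLAG XL665 and anti-GST antibodies, FRET ratio (665/615 nm, excitation 320 nm) was read. Proteins: GST-GCK and FLAG-GKRP, each 5 nM, plus 2 uM S6P, pH 7.1 buffer; GCK-free wells define minimum signal.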
(qHTS replaces the single test concentration by a dilution series.)
Turning to `O=C1NC(=O)/C(=C/c2ccc3nccnc3c2)S1`, the Potency result was “inactive”. Take `CN(C)c1ccc(/C=C2\C(=O)Nc3ccccc32)cc1`: the Potency entry is “inactive”. Consider `O=C(O)[C@@H]1C[C@@H](C(=O)O)N1`, for which the Potency entry is “inactive”.

System in the next experiment: not listed separately
The experiment in a line: qHTS Assay for Identifying Gametocytocidal Compounds (AID 743244). Also: potency is read from the fitted curve at half-maximal effect.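 As to max response: % is scaled to controls: 0 for no effect and ±100 for the full control effect; actives lower the fluorescent signal which means gametocytes are killed.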 The note with it: P. falciparum 3D7 stage III-V gametocytes, alamarBlue, 72 h; max response: stronger effect = lower value. The method in brief:
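Stage III-V P. falciparum 3D7 gametocytes, 20,000 per well, were exposed to compounds for 72 h at 37C, 5% CO2. AlamarBlue was then added for 24 h and viability was read as fluorescence at Ex 525/Em 598 nm.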
As to `CN(C)CCn1nnnc1SCC1=C(C(=O)O)N2C(=O)[C@@H](NC(=O)Cc3csc(N)n3)[C@H]2SC1`, the max response was 19.2%.

On to `CN1[C@@H]2CC[C@H]1CC(OC(c1ccccc1)c1ccccc1)C2` (some centres undefined), for which the max response is -0.265% and -8.62%. Turning to `CN1CCN(c2cc3c(nn2)Oc2ccccc2N3C)CC1`, the max response was -7.02%. The same measure, in the same setting: the result for `CC1(C)[C@@H](O)CC[C@]2(C)[C@H]3C(=O)C=C4[C@@H]5C[C@@](C)(C(=O)O)CC[C@]5(C)CC[C@@]4(C)[C@]3(C)CC[C@@H]12` reads 6.32% and -6.89%; that for `Nc1ccc(O)c(C(=O)O)c1`, 11.4%; that for `CC[C@H]1OC(=O)[C@H](C)[C@@H](O[C@H]2C[C@@](C)(OC)[C@@H](O)[C@H](C)O2)[C@H](C)[C@@H](O[C@@H]2O[C@H](C)C[C@H](N(C)C)[C@H]2O)[C@](C)(O)C[C@@H](C)C(=O)[C@H](C)[C@@H](O)[C@]1(C)O`, 1.77% and 0.604%. Still for that read-out and setting: next, `CC1(C)S[C@@H]2[C@H](NC(=O)[C@H](NC(=O)N3CCN(S(C)(=O)=O)C3=O)c3ccccc3)C(=O)N2[C@H]1C(=O)O`: 9.5%.

`C[S+](CC[C@H](N)C(=O)O)C[C@H]1O[C@@H](n2cnc3c(N)ncnc32)[C@H](O)[C@@H]1O` (some centres undefined): the max response is 6.19% and -10.1%.

On to `CNC(=O)[C@H]1O[C@@H](n2cnc3c(NCc4cccc(I)c4)ncnc32)[C@H](O)[C@@H]1O`, for which the max response is 55.6%.

Take `Cc1nc2ccccc2n1Cc1ccc(Cl)cc1`: the max response was 3.69%. As for `CC(=O)[C@]1(O)Cc2c(O)c3c(c(O)c2[C@@H](O[C@H]2C[C@H](N)[C@H](O)[C@H](C)O2)C1)C(=O)c1c(O)cccc1C3=O`, the Potency is 5.62 µM (active). Consider `Cc1onc(-c2c(F)cccc2Cl)c1C(=O)N[C@@H]1C(=O)N2[C@@H]1SC(C)(C)[C@@H]2C(=O)O`, for which the max response was 16.8% and -3.16%. Consider `COc1cc2c3cc1Oc1cc(ccc1O)C[C@@H]1c4c(cc(OC)c(O)c4Oc4ccc(cc4)C[C@@H]3N(C)CC2)CC[N+]1(C)C`, for which the max response is 1.34%. Regarding `O=C(O)[C@H](O)[C@@H](O)[C@H](O)[C@H](O)CO`, the max response is -9.36% and 0.225%. Same read-out and setting: the result for `COC(=O)[C@H]1[C@H]2C[C@@H]3c4[nH]c5cc(OC)ccc5c4CCN3C[C@H]2C[C@@H](OC(=O)/C=C/c2cc(OC)c(OC)c(OC)c2)[C@@H]1OC` reads -0.068%; that for `CC[C@H]1OC(=O)[C@H](C)C(=O)[C@H](C)[C@@H](O[C@@H]2O[C@H](C)C[C@H](N(C)C)[C@H]2O)[C@](C)(OC)C[C@@H](C)C(=O)[C@H](C)[C@H]2N(CCCCn3cnc(-c4cccnc4)c3)C(=O)O[C@]12C`, -5.82% and 15.9%; that for `COc1cc(/C=C/C(=O)N2CCN(CC(=O)N3CCCC3)CC2)cc(OC)c1OC`, -1.2%. On the same count and under the same terms, next, `O=C1NC(=O)/C(=C/c2ccc3nccnc3c2)S1`: -5.45%; `CC1(C)C[C@@H]1C(=O)N/C(=C\CCCCSC[C@H](N)C(=O)O)C(=O)O`: 3.26% and 5.48%; `COc1cc(CNC(=O)CCCC/C=C/C(C)C)ccc1O`: 10.1%. Consider `c1ccc2sc(SN3CCOCC3)nc2c1`, for which the max response was -2.78%. On to `O=C(c1ccc(OCCCc2cnc[nH]2)cc1)C1CC1`, for which the max response is 42%. As to `COc1cc(NC(C)CCCN)c2ncccc2c1` (centres undefined), the Potency is 2.15 µM (active). On to `CC(C(=O)O)c1ccc(C(=O)c2ccccc2)s1` (centres undefined), for which the max response was -0.0039%. As for `CCCCCC[C@@H](O)C/C=C\CCCCCCCC(=O)O`, the max response is 10.3% and -5.91% and 3.41%. `CCCCC[C@H](O)/C=C/[C@@H]1[C@@H](C/C=C\CCCC(=O)O)[C@@H](O)C[C@H]1O`: the max response was -4.72% and 7.02%. In the case of `O=C(O)COc1ccc(C(=O)c2cccs2)c(Cl)c1Cl`, the max response was -3.69% and 20.3%. On to `O=C1CC[C@@H](C(=O)N2CSC[C@H]2C(=O)O)N1` ([pGlu]-[Thz]-OH), for which the max response was 5.51%. On to `C[C@H](O)[C@H](O)[C@H]1CNc2nc(N)[nH]c(=O)c2N1`, for which the max response is -5.73%. With `O=C(O)[C@@H]1C[C@@H](C(=O)O)N1`, the max response was 6.85%. Turning to `CCCCCCOc1ccccc1C(N)=O`, the max response was -0.639%.

Consider `C=CCN1C(=O)C(CC(C)C)NC1=S` (centres undefined), for which the max response is 24.3% and -10.7%. For the molecule `CC1(C)[C@@H](O[C@H]2O[C@H](C(=O)O)[C@@H](O)[C@H](O)[C@H]2O[C@@H]2O[C@H](C(=O)O)[C@@H](O)[C@H](O)[C@H]2O)CC[C@]2(C)[C@H]3C(=O)C=C4[C@@H]5C[C@@](C)(C(=O)O)CC[C@]5(C)CC[C@@]4(C)[C@]3(C)CC[C@@H]12`, the max response was 1.42% and -3.92%. For `O=C1CN(/N=C/c2ccc([N+](=O)[O-])o2)C(=O)N1`, the max response is 3.97%. Consider `O=C(O)[C@H](CC(=O)N1C[C@H]2CCCC[C@H]2C1)Cc1ccccc1`, for which the max response was -8.96%. Consider `CC(C(=O)O)c1ccc2c(c1)[nH]c1ccc(Cl)cc12` (centres undefined), for which the max response was 3.15%.
